In the library only some 3.6% were active in any assay of this set; here they are far more common.
EBV LMP1 NFkB – inhibitors of Epstein-Barr LMP1-induced NF-kappaB reporter. LMP1-induced NF-kappaB luciferase reporter cells, luminescence. inhibition, % at 12.5 µM. actives 0.69% (n = 350,000). AID 504558; in the data active means inhibition above about 41%; inconclusive means no clear call, values can overlap the other calls;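 further: 0% = neutral control wells and 100% = reference inhibitor control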
LGR2 antag – Drosophila LGR2 receptor signaling inhibition | actives 0.35% (n = 380,000) | AID 720647 | inhibition, % at 9.99 µM | HEK293 LGR2, CRE-luciferase, bursicon-stimulated, 4 h;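 active means drop in luminescence signal, shown as inhibition above about 50% in the replicate tests, limit read from the data, passing the limit was not always enough; inconclusive means probably only some replicates passing the limit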;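 further: agonist challenge used bursicon conditioned medium at about half maximal strength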
TROY NFkB inh – blocks TROY-dependent signaling in reporter cells; Q293 LMP1-TROYcd NF-kB luciferase reporter, 4 h; inhibition, % at 10 µM; actives 0.98% (n = 360,000); AID 1347056;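 active means compounds whose plate-normalised and pattern-corrected inhibition of the luciferase reporter signal at the single screening dose is 50% or more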
HSF1 inh – HSF1 inhibition | NIH3T3-HGL HSE-luciferase, MG132-induced, luminescence 8 h; stronger effect = lower value | activity change, negative = inhibition, % at 7.5 µM (by protocol) | actives 0.77% (n = 300,000) | AID 2098;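 active means more than half of replicate wells show activity change below -50%, luminescence cut by over half; inconclusive means some wells, but at most half, below -50%; inactive means no replicate well below -50%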;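 further: luciferase reports HSF-1 transcriptional activity via heat shock element; 0% = median of DMSO wells and -100% = zero luminescence signal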
HSF-1 act – increases HSF-1 driven luciferase reporter signal. NIH3T3-HGL HSF-1 luciferase reporter, MG132, 8 h; 100% = twice DMSO control signal. activation, % at 9 µM. actives 1.7% (n = 300,000);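 active means mean replicate activation of at least 50% with a set share of replicates each reaching 50%; inconclusive means only one of those two conditions met; inactive means mean below 50% and too few replicates reaching it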;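 further: 0% = median of the neutral control wells and 100% = twice that signal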
TWEAK Fn14 block – inhibitors of TWEAK-Fn14 interaction signaling. actives 2% (n = 360,000). AID 1159606. inhibition, % at 10 µM. TWEAK-stimulated Fn14 reporter cells, luciferase luminescence, 8 h; in the data active means inhibition above about 50%
* hit, by the source's call; ? = inconclusive; / = not tested or not shown.

SMILES	EBV LMP1 NFkB	LGR2 antag	TROY NFkB inh	HSF1 inh	HSF-1 act	TWEAK Fn14 block
CC(C)NC(=O)N(C)C[C@@H]1Oc2ccc(NC(=O)NC3CCCCC3)cc2C(=O)N([C@@H](C)CO)C[C@@H]1C	/	6.9	/	/	/	/
O=[N+]([O-])c1ccc(N2CCN(C(=S)Nc3ccccc3)CC2)cc1	0.4	24.1	1.3	-2.6	-7.4	-4.4
O=C(Nc1nnc(CCc2ccccc2)s1)c1ccccc1	4.2	-30.3	-66.6	17.4	50.7*	-15.3
Cc1ccc(SCc2cc(=O)[nH]c(/N=C(\N)Nc3ccccc3Sc3ccccc3)n2)cc1	17.2	12.7	-1.5	1.5	-3.2	65.5*
O=[N+]([O-])c1ccc(Nc2ccc(F)cc2)cc1	2.4	-20.4	-4.5	-80.9*	-84.5	-10.6
CCN1CCN(Cc2ccc(NC(=O)c3ccc(C)c(NC(=O)c4ccnnc4)c3)cc2C(F)(F)F)CC1	25.4	9.3	-5.0	-33.1	-38.5	-21.3
Cc1ccc(S(=O)(=O)Nc2nc3ccccc3nc2NCc2ccco2)cc1	-19.8	/	-18.5	44.3	67.6*	3.3
C[C@@H]1CN([C@H](C)CO)C(=O)c2cc(-c3ccncc3)cnc2O[C@H]1CN(C)C(=O)NC1CCCC1	/	10.3	/	/	/	/
Clc1ccc2ccc3cccnc3c2n1	0.4	-5.2	-22.1	-1.0	-4.1	-6.8
C[C@@H]1CCCCO[C@H](CN(C)C(=O)CCCN(C)C)[C@@H](C)CN([C@H](C)CO)C(=O)c2cc(NC(=O)c3ccccc3)ccc2O1	/	24.9	/	/	/	/
CN1C(=O)c2cc(NS(C)(=O)=O)ccc2OC[C@H]2O[C@@H](CC(=O)O)CC[C@H]21	/	1.3	/	/	/	/
C[C@@H]1CN([C@@H](C)CO)C(=O)CCCn2nncc2CO[C@H]1CN(C)Cc1ccc(C(=O)Nc2ccccc2N)cc1	/	-7.0	/	/	/	/
O=[N+]([O-])c1ccc(NC(=S)N2CCN(c3ccccc3)CC2)cc1	-4.8	4.3	7.8	5.6	11.4	55.9*
CCc1ccc2[nH]c(=O)c(CN(CCCN3CCOCC3)C(=O)Nc3ccccc3)cc2c1	9.5	/	61.9*	1.7	-18.5	18.1
C[C@@H]1CN([C@@H](C)CO)C(=O)c2cc(C#CCN(C)C)cnc2O[C@H]1CN(C)Cc1ccccn1	/	35.2	/	/	/	/
Cn1ccnc1SCC(=O)c1ccc(Cl)cc1	0.1	-13.6	-34.7	2.2	17.3	-15.4
C[C@H]1CN([C@@H](C)CO)C(=O)Cc2cc(NC(=O)Nc3cccc4ccccc34)ccc2O[C@@H]1CN(C)C(=O)Nc1ccc2c(c1)OCO2	/	4.1	/	/	/	/
COc1ccc(C2=Nn3c(nnc3-c3ccccc3F)SC2)cc1OC1CCOC1 (stereo unspecified)	7.2	-6.8	30.6	/	/	5.3
O=C(N/N=C\c1c(O)ccc2ccccc12)c1ccc(S(=O)(=O)N2CCCCC2)cc1	68.5*	26.3	5.3	-5.0	6.7	-2.4
COc1cc(CN2CC3(CN(C(=O)c4cccnc4)C3)c3c([nH]c4cc(OC)ccc34)[C@H]2CO)cc(OC)c1	/	-13.7	/	/	/	/
COc1ccc(-c2csc(NC(=O)C3CC(=O)N(c4ccc5c(c4)OCCO5)C3)n2)cc1 (stereo unspecified)	9.5	23.5	55.5*	-9.3	-25.7	84.7*
O=C(Cn1cnc2ccccc21)c1ccccc1	7.6	5.1	11.3	-0.6	-8.2	-6.7
C[C@@H]1CN([C@H](C)CO)C(=O)c2cc(NC(=O)Nc3ccc(C(F)(F)F)cc3)ccc2O[C@@H]1CN(C)S(=O)(=O)c1ccc(F)cc1	/	17.3	/	/	/	/
Cc1ccccc1S(=O)(=O)N1[C@H](C#N)[C@@H](c2ccccc2)[C@@H]1CO	/	3.4	/	/	/	/
CSc1nc2cc3c(cc2n1C(=O)c1ccc(C)cc1)OCCO3	44.4*	/	-13.7	13.6	17.6	-14.0
SMILES	EBV LMP1 NFkB	LGR2 antag	TROY NFkB inh	HSF1 inh	HSF-1 act	TWEAK Fn14 block
COCC#Cc1ccc2c(c1)O[C@H](CN(C)C(=O)C1CC1)[C@@H](C)CN([C@@H](C)CO)S2(=O)=O	/	-3.0	/	/	/	/
O=C(CCCSc1nc(-c2ccco2)cc(C(F)(F)F)n1)NCC1CCCO1 (stereo unspecified)	3.4	/	/	4.9	-11.6	70.5*
CCCCCCOC(=O)C[N+](C)(C)CCOC1CC2CCC1(C)C2(C)C (stereo unspecified)	8.0	/	3.8	-5.1	2.9	-0.6
Nc1ccc(CCNc2ncnc3c2ncn3[C@@H]2O[C@H](CO)[C@@H](O)[C@H]2O)cc1	83.7*	4.3	-2.9	-5.0	6.8	1.1
COc1ccc(-n2nc(C(=O)NCC(=O)NCc3ccccc3OC)c3ccccc3c2=O)c(OC)c1	-7.7	2.7	-0.1	-59.9*	-68.0	5.4
COc1cc(/C=C/C(=O)c2ccc(NS(=O)(=O)c3ccc(C)cc3)cc2)cc(OC)c1O	2.9	46.8	-0.2	15.6	?	60.4*
Cc1ccc(SCCN2CCN(C)CC2)cc1	2.3	8.5	-9.1	17.8	57.9*	-3.8
O=C(N[C@@H]1CC[C@H](CCNC(=O)C2CC2)O[C@@H]1CO)c1ccncc1	/	-24.4	/	/	/	/
CCC(C)NS(=O)(=O)c1ccc(NC(=O)C(Sc2ccccc2)c2ccccc2)cc1 (stereo unspecified)	-9.3	29.6	41.2	4.5	7.6	41.0
CN1c2ccc(Br)cc2[C@H]2[C@H](CCN2S(=O)(=O)c2cccc(F)c2)[C@H]1CO	/	21.4	/	/	/	/
Cc1ccc(-n2c(C)cc(C(=O)CSc3nncs3)c2C)cc1	-33.3	/	4.7	38.8	67.4*	-0.4
Cc1ccc2cc3c(N)c(C(=O)N4CCOCC4)sc3nc2c1	-5.6	/	-13.1	28.9	67.1*	-2.2
Cc1ccc(NC(=O)C2=C(c3ccccc3)S(=O)(=O)CCS2(=O)=O)cc1	93.5*	37.6	73.5*	-74.9*	-78.3	87.7*
Cc1ccc(-n2c(C)cc(/C=C3\SC(=O)NC3=O)c2C)cc1	-47.1	-96.2	-48.8	38.5	61.0*	-13.4
COc1ccc(CCNC(=O)CSc2nc3cc(Cl)ccc3o2)cc1OC	13.1	/	4.2	24.6	66.1*	14.2
CCCNC(=O)C[C@H]1CC[C@@H]2[C@@H](COc3ccc(NC(=O)Nc4cccc(C)c4)cc3C(=O)N2C)O1	/	-0.4	/	/	/	/
Cc1ccc(S(=O)(=O)CC(=O)Nc2ccc(S(=O)(=O)Nc3onc(C)c3C)cc2)cc1	4.1	/	2.6	-83.5*	-87.6	-4.2
COc1ccc(Nc2nnc(-c3ccncc3)s2)cc1Cl	4.8	-1.6	51.1*	-26.4	-26.4	38.2
COC(=O)c1nnn(CC(=O)NC(=O)Nc2ccccc2)c1C(=O)OC	-5.1	19.8	15.7	-5.1	-7.0	7.7
Cc1ccc2[nH]c(C(=O)NN=C3CCCCC3)c(-c3ccccc3)c2c1	-2.2	-0.8	27.5	-10.3	-9.4	50.9*
CC(NC(=O)Cn1nc(-c2ccccc2)c2ccccc2c1=O)c1ccccc1 (stereo unspecified)	-8.5	/	-18.8	3.3	21.0	-14.8
